# Source: PubChem BioAssay (National Center for Advancing Translational Sciences (NCATS))
# SNCA expr inh – Primary qHTS assay for inhibitors of alpha-synuclein gene (SNCA) expression; HEK-293 SNCA-luciferase knock-in, luminescence, 24 h; AID 1671194, 2021; Potency, µM (highest dose often 57.2 µM), for inactives: at the highest dose activity change, negative = inhibition, most hits filed as inhibitors; 140,000 compounds, 0.17% hits;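 further: plate controls were DMSO cells for no effect and cell-free wells for full effect; nearly all actives have a fitted effect of over 45% in size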
# FLuc inh-1 – Firefly luciferase inhibition profiling of diverse chemical library using quantitative high-throughput screening; Luciferin 4-monooxygenase (Photinus pyralis), P08659; purified P. pyralis luciferase, luminescence, biochemical; Potency, µM (highest dose often 115 µM), most hits filed as inhibitors; AID 1347043, 2019; 76,000 compounds, 2.5% hits; further: on the % scale 0 is the no-effect control and ±100 the full control effect; nearly all actives have a fitted effect of over 65% in size
# Target sequence (P08659 whole entry, looked up): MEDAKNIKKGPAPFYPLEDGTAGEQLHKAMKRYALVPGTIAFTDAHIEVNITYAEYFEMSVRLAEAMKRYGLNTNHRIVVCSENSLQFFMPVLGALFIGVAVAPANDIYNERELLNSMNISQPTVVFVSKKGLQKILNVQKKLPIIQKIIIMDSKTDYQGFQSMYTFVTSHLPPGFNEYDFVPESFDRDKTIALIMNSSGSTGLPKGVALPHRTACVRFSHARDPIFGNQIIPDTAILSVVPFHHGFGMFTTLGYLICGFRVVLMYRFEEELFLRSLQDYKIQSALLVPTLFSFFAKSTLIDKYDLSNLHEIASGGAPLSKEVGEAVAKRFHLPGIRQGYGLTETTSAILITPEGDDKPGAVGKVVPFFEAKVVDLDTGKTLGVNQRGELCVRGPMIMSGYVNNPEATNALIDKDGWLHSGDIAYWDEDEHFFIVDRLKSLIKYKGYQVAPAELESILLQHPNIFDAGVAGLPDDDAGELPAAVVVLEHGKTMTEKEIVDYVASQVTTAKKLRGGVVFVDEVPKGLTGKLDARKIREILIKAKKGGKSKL
#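 FLuc 10nM, D-luciferin 10uM, ATP 10uM, Mg acetate 10mM, Tris acetate pH 7.5, Tween/BSA; cpd qHTS; enzyme added last; CCD luminescence.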
# 3T3 cytotox – Cytotoxic Profiling in NIH 3T3 Cell Line of Diverse Libraries Using Quantitative High-Throughput Screening; Potency, µM (doses to about 96.7 µM), for the others: top-dose activity change, negative = cytotoxicity, usual class: inhibitors; 94,000 compounds, 4.3% hits; AID 1345082, 2018; NIH 3T3 viability, CellTiter-Glo ATP luminescence, 48-72 h; further: on the % scale 0 is the no-effect control and ±100 the full control effect; nearly all actives have a fitted effect of over 55% in size
#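 Viability of NIH 3T3 cells after 48 or 72 hr compound treatment at 37 °C was assessed by CellTiter-Glo, with luminescence imaged following a 10 min room-temperature step.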
# hNpr1 antagonist – Natriuretic polypeptide receptor (hNpr1) antagonism - Primary qHTS; Atrial natriuretic peptide receptor 1 (Homo sapiens), P16066; HEK293 hNpr1 GloSensor cGMP, ANP-stimulated luminescence; 76,000 compounds, 1.6% hits; Potency, µM (titrated, usually from 46.3 µM), inactives show top-dose activity change, negative = inhibition, usual class: inhibitors; AID 1347048, 2019; calls by dose curve; further: on the % scale 0 is the no-effect control and ±100 the full control effect; nearly all actives have a fitted effect of over 60% in size
#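 Compound pre-incubated 30 min at room temperature on GloSensor-loaded HEK293 cells stably carrying hNpr1 and the pGS-40F cGMP biosensor. Stimulation uses hNppA at 0.1 nM final; luminescence is taken at baseline and 20 min post-agonist.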
# HEK293 tox – Cytotoxic Profiling in HEK 293 Cell Line of Diverse Libraries Using Quantitative High-Throughput Screening; HEK 293 viability, ATP luminescence (CellTiter-Glo), 48-72 h; Potency, µM (titrated, usually from 115 µM), without a hit: top-dose activity change, negative = cytotoxicity, usual class: inhibitors; 94,000 compounds, 6.6% hits; AID 1345083, 2018; further: on the % scale 0 is the no-effect control and ±100 the full control effect; nearly all actives have a fitted effect of over 60% in size
#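 HEK 293 cells seeded at 250 cells/well were exposed to compound for 48 or 72 hr at 37 degree Celsius. Viability taken as ATP content by CellTiter-Glo luminescence.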
# HEK293 viab – GF-AFC viability counterscreen for inhibitors of alpha-synuclein gene (SNCA) expression. HEK-293-SNCA-luc viability, GF-AFC fluorescence, 24 h. Potency, µM (top dose mostly 57.1 µM), for inactives: at the top dose activity change, negative = cytotoxicity, actives largely listed as cytotoxic. 150,000 compounds, 0.12% hits. AID 1671193, 2021;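 further: 0% = DMSO-treated cells and -100% = medium-only wells without cells; nearly all actives have a fitted effect of over 30% in size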
#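 Cytotoxicity counterscreen: after 24 h compound treatment of genome-edited SNCA-luciferase HEK-293 cells, live-cell protease substrate GF-AFC read by fluorescence after 30 min; activity scaled between DMSO (0%) and medium-only (-100%), curves Hill-fitted.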
# FLuc SDR no ATP – Firefly luciferase (FLuc-C-HiBiT) SDR gain of signal screen - without ATP; 1,300 compounds, 7.8% hits; shares compounds with FLuc inh-1; Potency, µM (series often up to 32.7 µM), without a hit: top-dose activation (signal gain), hits mostly activators; Purified FLuc-C-HiBiT, Nano-Glo HiBiT luminescence, no ATP; AID 1963318, 2024; further: nearly all actives have a fitted effect of over 55% in size
# FLuc SDR ATP – Firefly luciferase (FLuc-C-HiBiT) SDR gain of signal screen - plus ATP | 1,300 compounds, 8.7% hits | Potency, µM (doses to about 32.7 µM), for the others: top-dose activation (gain of signal), most hits filed as activators | purified FLuc-C-HiBiT + ATP, HiBiT complementation luminescence | shares compounds with FLuc inh-1;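 further: signal reports ligand binding via conformational change of the enzyme rather than luciferase catalysis; % of control where 0% means no effect; nearly all actives have a fitted effect of over 55% in size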
# FLuc inh-2 – Firefly luciferase (FLuc-C-HiBiT) enzymatic inhibition screen - Functional assay; 1,300 compounds, 42% hits; purified FLuc-C-HiBiT enzyme, luciferin luminescence; Potency, µM (highest dose often 32.7 µM), without a hit: at the top dose activity change, negative = inhibition, usual class: inhibitors; shares compounds with FLuc inh-1; further: on the % scale 0 is the no-effect control and ±100 the full control effect; nearly all actives have a fitted effect of over 70% in size
# * = called active by the depositor; i = inactive; u = inconclusive; x = not tested or not shown; [ ] = dose if it differs, or a comment. A selection: hits, their analogues and other compounds. The true share with any hit is near 7.4%. Unless noted, the call rests on the fitted dose curve; in most records, active means well fitted curve in the direction sought with a large enough effect; inconclusive means small, poorly fitted or top-dose-only effect, or another doubt; inactive means no such curve, though single readings can be large; an effect the other way counts as inactive or inconclusive. Potency means the concentration at half of the fitted maximal effect.
SMILES,SNCA expr inh,FLuc inh-1,3T3 cytotox,hNpr1 antagonist,HEK293 tox,HEK293 viab,FLuc SDR no ATP,FLuc SDR ATP,FLuc inh-2
COc1ccc(-c2cc(N3CCCC(NC(=O)c4cc(OC)c(OC)c(OC)c4)C3)n[nH]2)cc1 (stereo not given),61%,6.3µM*,u,-4%,u,-8%,30%,16%,5.6µM*
COc1ncccc1C(=O)N1Cc2cnn(Cc3ccc(F)cc3)c2C1,-25%,i,-29%,1%,-10%,3%,x,x,x
O=C(c1cccc(OC2CN(Cc3cccnc3)C2)c1)N1CCCC1,-6%,i,5%,5%,-12%,-7%,x,x,x
Cc1cn2c(=O)cc(COC(=O)c3ccccc3F)nc2s1,51%,x,x,x,x,5%,12%,u,u
CN1CCCCCCN(C(=O)Nc2ccc3c(c2)OCCO3)CCC1=O,110%,4.5µM*,-11%,-29%,-1%,4%,29%,u,9.9µM*
COc1ccc(-c2cc(N3CCC(NC(=O)Cc4cccc(OC)c4)CC3)n[nH]2)cc1,27%,i,u,-7%,u,-9%,x,x,x
COc1ccc(C2=NOC3(CCN([S+](=O)([O-])c4cccs4)C3)C2)cc1 (stereo not given),161%,5.6µM*,u,u,u,-17%,11%,15%,-10%
COc1ccc(NC(=O)Nc2cccc(-c3ccc(N4CCOCC4)nn3)c2)cc1Cl,u,0.63µM*,u,13µM*,22µM*,u,u,u,1.2µM*
COc1ccc(-c2cc(N3CCCC(NC(=O)c4ccncc4)C3)n[nH]2)cc1 (stereo not given),14%,13µM*,4%,-4%,u,4%,24%,17%,u
O=C(Nc1ccccc1F)c1ccc(-c2ccccc2)s1,20%,x,x,x,x,18%,21%,u,u
Cc1nc(CN2CCOc3c(O)cc(-c4nc5ccccc5s4)cc3C2)no1,57%,i,-23%,-1%,u,0%,14%,7%,-11%
COc1ccc(-c2cc(N3CCCC(NC(=O)c4cc(OC)cc(OC)c4)C3)n[nH]2)cc1 (stereo not given),27%,5.6µM*,u,-19%,u,-9%,25%,17%,u
O=C1Nc2ccc(-c3ccco3)cc2C(=O)N2CCN(C(=O)c3ccccc3)C[C@H]12,-35%[87.6 µM],i,u,-5%[70.6 µM],u,2%[87.6 µM],x,x,x
c1cc(CN2CCNc3cc(-c4ccsc4)ncc3C2)ccn1,7%[87.6 µM],u,-12%[138 µM],3%[70.6 µM],u,9%[87.6 µM],x,x,x
CCS(=O)(=O)c1ccc2oc([C@H]3CCN(Cc4c[nH]c5ccccc45)C3)nc2c1,11%[87.6 µM],i,u,-10%[70.6 µM],u,-14%[87.6 µM],x,x,x
COc1ccc(C(=O)N[C@@H]2CN(C(=O)Nc3ccc(OC(F)(F)F)cc3)CCC[C@H]2O)cc1,-5%,8.9µM*,45µM*,u,40µM*,-14%,16%,12%,u
Fc1ccc(NCc2ccccc2-c2nnc(-c3ccccc3Cl)o2)cc1Cl,69%,x,x,x,x,4%,17%,9%,u
C[S+](=O)([O-])CCn1ncc2cc(OCc3cccc(-c4cccnc4)c3)ccc21,21%[87.6 µM],5µM*,u,28µM*,79µM*,-7%[87.6 µM],23%[49.3 µM],u,16µM*
O=C1NC2(CCN(C(=O)c3ccc4c(c3)OCO4)CC2)COc2ccccc21,-8%,i,-3%,17%,-13%,-2%,x,x,x
Cc1cc(CNC(=O)C2CCCCn3nnnc32)c2[nH]c(-c3ccccc3)c(C)c2c1 (stereo not given),29%,8.9µM*,35µM*,-11%,25µM*,-15%,18%,14%,u
COc1cccc(NC(=O)C2CCCN(S(=O)(=O)c3c(C)nn(C)c3C)C2)c1 (stereo not given),-7%,x,x,x,x,10%,x,x,x
O=C(NCc1ccc(F)cc1)N1CC(Oc2ccc(-c3nc(-c4ccccc4)no3)cc2)C1,79%,2.2µM*,-19%,0.63µM*,u,-4%,16%,14%,0%
O=C(N[C@H]1CCN2C(=O)N(c3ccccc3)C(=O)[C@@H]2C1)C1CCCC1,-24%[87.6 µM],i,-6%[174 µM],4%[70.6 µM],0%[172 µM],-4%[87.6 µM],x,x,x
CCC(C)(C)NC(=O)c1cccc2c1CCN2C(=O)Nc1cccc(C)c1,16%,7.9µM*,-27%,-22%,u,u,u,11µM*,7.9µM*
CCOC(=O)c1ccc(NC(=O)c2csc3c2CCCC3)cc1,91%,x,x,x,x,0%,16%,11%,u
O=C(Nc1nc2c(F)cc(F)cc2s1)c1ccc2c(c1)OCCO2,242%,x,x,x,x,1%,17%,15%,1.8µM*
O=C(NC1CCCCC1)c1cn2cc(-c3cccc(C(F)(F)F)c3)sc2n1,18%,x,-8%,x,-2%,2%,x,x,x
Cc1cccc(CNC(=O)Cc2csc3ccccc23)c1,158%,x,x,x,x,19%,16%,12%,-17%
FC(F)(F)c1cccc(CN2CCOC[C@H](Oc3ccccc3)C2)c1,u,i,u,2%[70.6 µM],u,6%[87.6 µM],x,x,x
